# Reference: PubChem BioAssay (NCATS)
# Records with an inconclusive call do not appear. The source made the active and inactive calls. The call rests on the fitted dose curve; in most records, active means well fitted inhibition curve with a large enough effect; inconclusive means small, poorly fitted or top-dose-only effect; inactive means no such curve, though single readings can be large or run the other way.
# Target: Protein phosphatase 1D (Homo sapiens) (UniProt O15297)
# Assay: RapidFire Mass Spectrometry qHTS Assay for Modulators of WT P53-Induced Phosphatase 1 (WIP1) (AID 1347424)
# Conditions: WIP1 dephosphorylation of phosphopeptide, RapidFire MS; series mostly up to 63 µM; activity change, negative = inhibition: at the top concentration
# Excerpt: Assay Provider (PI): Nathan Coussens Ph. D.
# National Center for Advancing Translational Sciences (NCATS), Rockville, MD
# National Institute of Health (NIH), Bethesda, Maryland
# WT P53-Induced Phosphatase 1 (WIP1) is a member of the magnesium-dependent serine/threonine protein phosphatase (PPM) family and is induced by P53 in response to DNA damage. In several human cancers, the WIP1 protein is overexpressed, which is generally associated with a worse prognosis. Although WIP1 is an attractive therapeutic target, no potent, selective, and bioactive small-molecule modulator with favorable pharmacokinetics has been reported. Phosphatase enzymes are among the most challenging targets for small molecules because of the difficulty of achieving both modulator selectivity and bioavailability. Another major obstacle has been the availability of robust and physiologically relevant phosphatase assays that are suitable for high-throughput screening.
# Here, we describe two orthogonal biochemical WIP1 activity assays that utilize phosphopeptides from native WIP1 substrates. We optimized a RapidFire MS assay to quantify the enzymatically dephosphorylated peptide reaction product in a 384-well format. Additionally, a redshifted Rhodamine-PBP fluorescence assay was optimized in a 1,536-well format to enable real-time WIP1 activity measurements through the detection of the orthogonal reaction product, Pi. We validated these two optimized assays by quantitative high-throughput screening against the National Center for Advancing Translational Sciences (NCATS) Pharmaceutical Collection and used secondary assays to confirm and evaluate inhibitors identified in the primary screen.
# SEQUENCE No. (e.g., 1, 2, 3, etc.); […] (e.g., Cells, Incubation, Reagent, etc.); VALUE; DESCRIPTION
# 1; Reagent; 50 uL; dispensed assay buffer: 0.1% formic acid in water (10 uL : 40 uL) solution in column 1
# 3; Library Compounds; 63 nL; library compounds in DMSO, columns 3-24
# 4; Control Compounds; 63 nL; DMSO in wells I-P, columns 1-2, GSK830371 (10 uM, final) in wells A-H, column 2
# 5; Time; 1 hr; incubation
# 6; Substrate; 2 uL; VEPPL-pS-QETFS (10 uM) in assay buffer, column 2-24
# 7; Time; 5 min; incubation
# 8; Reagent; 2 uL; 0.5% formic acid in water, columns 2-24
# 9; Reagent; 38 uL; VEPPL-S-QETF*S in 0.1% formic acid, columns 2-24
# 10; Detection; mass spec; RapidFire mass spectrometry
# NOTES (numbers refer to sequence above)
# 1, 2, 6; dispensed reagent in White Nunc 384-well PP microplates (264573); assay buffer: 50 mM Tris-HCl pH 7.5, 30 mM MgCl2, 1 mM TCEP, 0.1 mM EGTA, 75 ug/mL BSA.
# 2, 6, 8, 9; Dispensed with BioRaptr (Beckman Coulter)
# 2, 6, 9; Final concentrations: 10 nM WIP1; 2 uM VEPPL-pS-QETFS; 1 uM VEFFL-S-QETF*S
# 3 & 4; Kalypsys Pintool transfer (Wako USA), Tip wash sequence: water, DMSO, methanol, 20 sec vacuum dry.
# 5 & 7; incubation at room temperature
# 10; RapidFire mass spectrometry read using the Agilent RapidFire 360 (Clausse, 2019)
# Clausse V, et al. Physiologically relevant orthogonal assay for the discovery of small-molecule modulators of WIP1 […] in high-throughput screens. J Biol Chem. 2019, 294(46): 17654-17668. doi:10.1074/jbc.RA119.010201
# Potency means the concentration at half of the fitted maximal effect.
# Sequence of Protein phosphatase 1D (Homo sapiens) (O15297 whole entry, looked up): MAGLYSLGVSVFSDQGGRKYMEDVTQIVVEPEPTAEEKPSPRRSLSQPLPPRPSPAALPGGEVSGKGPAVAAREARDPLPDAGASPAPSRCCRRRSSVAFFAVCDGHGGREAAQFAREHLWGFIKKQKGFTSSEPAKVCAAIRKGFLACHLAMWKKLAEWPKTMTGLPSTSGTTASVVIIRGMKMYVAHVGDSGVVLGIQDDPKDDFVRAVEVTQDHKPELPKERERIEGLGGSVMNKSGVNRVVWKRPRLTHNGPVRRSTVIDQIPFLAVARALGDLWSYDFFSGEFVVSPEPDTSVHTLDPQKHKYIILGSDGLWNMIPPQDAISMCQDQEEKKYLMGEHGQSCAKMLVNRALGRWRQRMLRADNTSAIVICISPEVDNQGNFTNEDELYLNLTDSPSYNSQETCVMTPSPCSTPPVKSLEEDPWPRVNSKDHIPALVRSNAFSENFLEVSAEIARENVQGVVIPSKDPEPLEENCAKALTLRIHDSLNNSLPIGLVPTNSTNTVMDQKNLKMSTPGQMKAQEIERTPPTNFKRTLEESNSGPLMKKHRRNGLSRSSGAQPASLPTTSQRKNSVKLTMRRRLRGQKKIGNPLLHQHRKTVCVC
Structure (SMILES),"activity change, negative = inhibition",Potency
CCN1CCC[C@H]1CNC(=O)c1c(OC)ccc(Br)c1OC,2.51% (inactive),–
CC(Cc1cccc(C(F)(F)F)c1)NCCOC(=O)c1ccccc1 (stereo not given),26.5% (inactive),–
CCCCCCCCCCCCCCCC[N+](C)(C)CCN(Cc1ccc(OC)cc1)c1ncccn1,30.6% (inactive),–
CC(=O)N(O)CCCCCNC(=O)CCC(=O)N(O)CCCCCNC(=O)CCC(=O)N(O)CCCCCN,-14.1% (inactive),–
CCCCC(CC)CN=C(N)NC(N)=NCCCCCCN=C(N)NC(N)=NCC(CC)CCCC (stereo not given),44.7% (inactive),–
Cc1ccccc1C(=O)Nc1ccc(C(=O)N2CCCC(N(C)C)c3ccccc32)cc1 (stereo not given),7% (inactive),–
Cc1cc(O)c(C(C)C)cc1Cl,-1.11% (inactive),–
CC(=O)[C@H]1CC[C@H]2[C@@H]3C[C@H](C)C4=CC(=O)CC[C@]4(C)[C@H]3[C@@H](O)C[C@]12C,9.85% (inactive),–
CN(C)CCOc1ccccc1Cc1ccccc1,1.4% (inactive),–
NC(=O)C(=O)N/N=C/c1ccc([N+](=O)[O-])o1,-4.26% (inactive),–
c1ccc(CNCCNCc2ccccc2)cc1,6.82% (inactive),–
NC[C@H]1O[C@H](O[C@H]2[C@H](O[C@@H]3O[C@H](CO)[C@@H](O)[C@H]3O)C(O)[C@H](N)C[C@@H]2N)[C@H](N)[C@@H](O)[C@@H]1O (stereo not given in full),6.77% [at 12.6 µM] (inactive),–
CC(=O)CC(c1ccc([N+](=O)[O-])cc1)c1c(O)c2ccccc2oc1=O (stereo not given),-13.1% (inactive),–
Nc1ccc(/C=C/c2ccc(N)cc2S(=O)(=O)O)c(S(=O)(=O)O)c1,-4.22% [at 0.505 µM] (inactive),–
CC(=O)Oc1ccc(C(c2ccc(OC(C)=O)cc2)c2ccccn2)cc1,5.41% (inactive),–
Cc1cc(N)c2cc(NC(=O)Nc3ccc4nc(C)cc(N)c4c3)ccc2n1,60.7% (inactive),–
CC(C)(C(=O)c1cccnc1)c1cccnc1,0.733% (inactive),–
CCCCCCCCCCOCC(O)CN (stereo not given),41.7% (inactive),–
CN1[C@@H]2CC[C@H]1CC(OC(=O)c1c[nH]c3ccccc13)C2 (stereo not given in full),9.05% (inactive),–
CNC(=O)CN(CCN(CCN(CC(=O)[O-])CC(=O)NC)CC(=O)[O-])CC(=O)[O-].O.[Gd+3],-1.95% (inactive),–

Structure (SMILES),"activity change, negative = inhibition",Potency
C[n+]1c2cc(N)ccc2cc2ccc(N)cc21 (tested in a mixture with another compound),-12.6% (inactive),–
Cc1cccc(C)c1NC(=O)CN1CCN(CCCC(c2ccc(F)cc2)c2ccc(F)cc2)CC1,29.8% (inactive),–
N[C@H](Cc1c[nH]c2ccccc12)C(=O)O,-4.03% (inactive),–
Cc1cc2c(cc1CC(=O)c1sccc1S(=O)(=O)Nc1onc(C)c1Cl)OCO2,-4.33% (inactive),–
CC1(C)O[C@@H]2C[C@H]3[C@@H]4CCC5=CC(=O)CC[C@]5(C)[C@@]4(F)[C@@H](O)C[C@]3(C)[C@]2(C(=O)CCl)O1,-0.757% (inactive),–
CC(=O)c1ccc2c(c1)N(CCCN1CCC(CCO)CC1)c1ccccc1S2,12.5% (inactive),–
Cc1ncc(CSSCc2cnc(C)c(O)c2CO)c(CO)c1O,1.85% (inactive),–
CCOC(=O)OC(C)OC1=C(C(=O)Nc2ccccn2)N(C)S(=O)(=O)c2ccccc21 (stereo not given),6.6% (inactive),–
Oc1ccc(Cl)cc1Sc1cc(Cl)ccc1O,–,31.6 µM (active)
CC(=O)OCC(=O)[C@@]12OC(C)(C)O[C@@H]1C[C@H]1[C@@H]3C[C@H](F)C4=CC(=O)C=C[C@]4(C)[C@@]3(F)[C@@H](O)C[C@@]12C,-2.91% (inactive),–
CCOc1ccc2nc3cc(N)ccc3c(N)c2c1,-4.7% (inactive),–
C[C@@H]1CN(CCCn2c3ccccc3c3ccccc32)C[C@H](C)N1,18.7% (inactive),–
c1ccc(-c2ccc(C(c3ccccc3)n3ccnc3)cc2)cc1 (stereo not given),22.1% (inactive),–
C[C@@H]1C[C@H]2[C@@H]3C[C@H](F)C4=CC(=O)C(Cl)=C[C@]4(C)[C@@]3(F)[C@@H](O)C[C@]2(C)[C@@]1(O)C(=O)CO,-8.31% (inactive),–
CC(=O)OCC(=O)[C@@]1(OC(C)=O)[C@@H](C)C[C@H]2[C@@H]3C[C@H](F)C4=CC(=O)C=C[C@]4(C)[C@@]3(F)[C@@H](O)C[C@@]21C,9.63% (inactive),–
COc1ccc(C2C(=O)c3ccccc3C2=O)cc1,-0.606% (inactive),–
CN1CCC(=C2c3ccccc3Sc3ccccc32)CC1,12.6% (inactive),–
CCN(CC)CCOC(=O)C(c1ccccc1)C1CCCCC1 (stereo not given),32.4% (inactive),–
O=c1c(-c2ccccc2)c1-c1ccccc1,-10.1% (inactive),–
COCc1c(C(C)C)nc(C(C)C)c(/C=C/[C@@H](O)C[C@@H](O)CC(=O)O)c1-c1ccc(F)cc1,26.8% (inactive),–
